Each sequence was assayed against CAMK2N1 (assay: pooled miR-30 sensor sort-seq; sequence = guide strand). Details: shRNA.
Note: reference of the scale not given here.

Sequence	sensor-assay potency score (higher = more potent)
ATAACAACCCGCTTGCTCCGGC	-0.269
ATCATCTTCAATAACAACCCGC	-0.379
TCATCTTCAATAACAACCCGCT	0.215
TTTCAGCACGTCATCAATCCTA	-0.00921
TTGTTGGTGTCCTGCAGGCGGC	-1.65
TTCAATAACAACCCGCTTGCTC	0.0759

These sequences were tested against CAMKV in the same assay as above. Details: shRNA.

Sequence	sensor-assay potency score (higher = more potent)
TATAGTTCTTCTTGTCGCCCAG	-0.36
TTCTGGAACTTCTTGCAGGTGT	-0.129
TCACTGATGACAATCTTCGAGT	-1.01
TAACACAAATAACAGGGTCTTA	-0.811
ATATCTGTCAGTCACCTCCGAT	-0.99
TTTCATTGTTGAACTGAGCAGA	0.188
TTGCCTGTCGTCTTGTCCTTGG	-0.405
TTATAGTTCTTCTTGTCGCCCA	0.464
TTAAACATACTGCCCTACCTTT	-0.684
TTGCTTGTGTCTCGCTCCGAGT	-1.54
TTGAACTGAGCAGAAAATCTGC	0.22
TATCTGTCAGTCACCTCCGATG	-0.879

What follows are sequences tested against CAMSAP1L1 in the same assay as above. Details: shRNA.

Sequence	sensor-assay potency score (higher = more potent)
TTGATTTCTTCAGTTTCTGGGC	-0.439
TACTTTTTCTATACTGACCATT	-0.4
TTTTGCAGCATCACTCTTGAGA	-0.108
TTCAACAGGTACATCAGCCTTT	0.426
TTCACCACTTCAAACCACCAGA	-0.595
TACACTCTCGTTATCACCCGTG	0.34
TTATCCAGTACATGACAGCGTC	-0.641
TACTGTATCCATATCTTCCATT	-0.745
TTCTGCTTTTTGATCATCCTTA	-0.157
TTGTTCATGACAACAGAGCTTA	0.195
TTGTATTATGTGCTTATTGGAT	-0.942

The sequences below were run against CAPNS2 in the same assay as above. Details: shRNA.

Sequence	sensor-assay potency score (higher = more potent)
TATCTCCATCTTCATTAGCATA	-1.87
ATACTGCTTATAAACACACTGC	-0.451
TAATTCAGCAGTAAAAGGCAGC	-0.377
TTTGTGCTTAGAAAGGACTTTG	-0.468
TTTGTTGAGAATATTCATCAGA	-0.0355
TAAAATCCATATCTCCATCTTC	-0.0154
ATGACAGACACAATGCTCCGGC	-0.17
TAGACACTTGAATCAGGCCATC	-1.43
TTGATAGACACTTGAATCAGGC	-0.108
TAAAATTCACAATTCCTCCAAC	-0.361
TATACTGAGCTGCTGCAGCCTC	-0.467

— the OligoGym collection
